# Screening data: PubChem BioAssay, National Center for Advancing Translational Sciences (NCATS)
# In the library only some 3.3% were active in any assay of this set; here they are far more common.
# PI5P4Ka inh: blocks human PI5P4K alpha kinase activity; P48426; PI5P4Kalpha enzyme, ADP-Glo luminescence, 60 min; hits give low values; max response, %; 1.2% of 330,000 active; AID 652105; active means max response of -50% or lower; inconclusive means between -30% and -50%; inactive means -30% or higher; further: value at the top dose of about 77 µM
#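 Quantitative HTS of the MLSMR library against PI5P4Kalpha with substrate. ATP added last at 5 microM final; room temperature, 60 minutes. Remaining ATP depleted, ADP converted and read as luminescence.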
# PLK1 PBD block: PLK1 (human) polo-box domain binding inhibition; Plk1 PBD binding of FITC phosphopeptide, fluorescence polarization; Potency, µM, inactives show max response, negative = inhibition, most hits filed as inhibitors; 2.8% of 360,000 active; further: potency means the concentration at half of the fitted maximal effect; series mostly up to about 57 µM; nearly all actives have a fitted effect of over 65% in size
# Target sequence (P53350 whole entry, looked up, the tested form may be a part): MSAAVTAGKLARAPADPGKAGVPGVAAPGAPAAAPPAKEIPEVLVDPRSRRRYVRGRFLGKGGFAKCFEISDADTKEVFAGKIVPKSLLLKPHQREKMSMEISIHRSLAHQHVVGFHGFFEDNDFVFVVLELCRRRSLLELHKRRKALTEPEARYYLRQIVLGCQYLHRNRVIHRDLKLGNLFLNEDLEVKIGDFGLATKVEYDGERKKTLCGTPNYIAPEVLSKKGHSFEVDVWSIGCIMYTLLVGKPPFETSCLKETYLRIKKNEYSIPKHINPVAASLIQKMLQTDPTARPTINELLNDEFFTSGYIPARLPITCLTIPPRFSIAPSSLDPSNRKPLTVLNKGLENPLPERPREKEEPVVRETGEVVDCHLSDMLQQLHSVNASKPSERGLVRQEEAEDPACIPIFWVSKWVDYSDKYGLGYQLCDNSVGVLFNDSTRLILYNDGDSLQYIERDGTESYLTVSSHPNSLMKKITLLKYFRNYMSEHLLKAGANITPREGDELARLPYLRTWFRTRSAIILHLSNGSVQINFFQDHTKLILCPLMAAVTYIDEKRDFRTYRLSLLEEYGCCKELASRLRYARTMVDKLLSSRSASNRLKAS
# WRN helicase inh: inhibitors of human WRN helicase. Q14191. WRN helicase unwinding, fluorescent forked duplex, kinetic. Potency, µM (doses to about 114 µM), for the others: at the top dose activity change, negative = inhibition, hits mostly inhibitors. 0.46% of 360,000 active. AID 651768; further: potency means the concentration at half of the fitted maximal effect; nearly all actives have a fitted effect of over 55% in size
#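 WRN at 20 nM final preincubated with compound 15 min at room temperature; reaction started with 100 nM fluorophore/quencher forked duplex oligonucleotide and 2 mM ATP final. Unwinding followed kinetically by red fluorescence (ex 525, em 598 nm).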
# USP1 inh: USP1/UAF1 (human) deubiquitinase inhibition | recombinant USP1/UAF1, Ub-Rhodamine cleavage fluorescence | Potency, µM (top dose mostly 57.1 µM), inactives show top-dose activity change, negative = inhibition, actives largely listed as inhibitors | 0.23% of 390,000 active | AID 743255; further: potency means the concentration at half of the fitted maximal effect; nearly all actives have a fitted effect of over 60% in size
#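 1 nM enzyme complex + cpd, 15 min RT; start with Ub-Rho 150nM final; kinetic fluorescence ex 480/em 540, 6 reads q60 s. Buffer 50mM HEPES pH 7.8, 0.5mM EDTA, 0.1 mg/ml BSA, 1mM TCEP, 0.01% Tween-20.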
# USP2a inh: USP2a (human) protease inhibition; USP2 core, Ub-CHOP2 coupled fluorogenic reporter, 485/531; Potency, µM (titrated, usually from 38.3 µM), without a hit: at the highest dose activity change, negative = inhibition, usual class: inhibitors; 0.01% of 330,000 active;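 further: potency means the concentration at half of the fitted maximal effect; plate controls were DMSO wells for no effect and full inhibition by NEM control for full effect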
#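 Deubiquitinase activity read as fluorescence (485/531 nm) after Ub-CHOP2 cleavage activates the enterokinase reporter on its substrate; USP2 core 10nM, Ub-CHOP2 and substrate 25nM each, 30min compound preincubation then 60min RT; data normalized to NEM, curves fitted.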
# * hit, by the source's call; u = inconclusive; x = no result shown; [ ] = remark or other dose. Unless noted, the call rests on the fitted dose curve; in most records, active means well fitted curve in the direction sought with a large enough effect; inconclusive means small, poorly fitted or top-dose-only effect, or another doubt; inactive means no such curve, though single readings can be large; an effect the other way counts as inactive or inconclusive. Unless noted, on the % scale 0 is the no-effect control and ±100 the full control effect.
SMILES,PI5P4Ka inh,PLK1 PBD block,WRN helicase inh,USP1 inh,USP2a inh
CN1CCN(S(=O)(=O)c2ccc(NC(=S)NC(=O)c3ccc(Cl)cc3)cc2)CC1,-51*,19µM*,-31%,-23%,-7%
Cc1cc(C)c(S(=O)(=O)NCC2CCC(C(=O)NCCCN3CCC(C)CC3)CC2)c(C)c1 (stereo not given),0,24µM*,-3%,-20%,0%
Cc1nc2c(=O)n(C)c(=O)n(C)c2nc1Cl,8,24µM*,-4%,-3%,5%
CCC(C)NC(=O)c1ccc(Cn2c(=O)c3cccn3c3cccnc32)cc1 (stereo not given),x,x,x,3%,x
CCS(=O)(=O)c1ncc(Cl)c(C(=O)N(Cc2ccccc2)Cc2ccco2)n1,x,x,x,-23%,x
Cc1ccc(C(=O)COC(=O)c2ccc(Cl)c(N)c2)s1,-5,0%,u,-9%,0%
CCOc1ccccc1NC(=O)NCCn1c(=O)oc2ccc(C)cc21,x,x,x,-11%,x
CCC(=O)Nc1ccc(NC(=O)/C=C/c2ccc(Cl)cc2)cc1,-18,30µM*,-13%,1%,6%
CCC1(c2ccccc2)NC(=O)N(CC(=O)Nc2ccc(OC)nc2)C1=O (stereo not given),-2,13µM*,-5%,u,u
CC(=O)Nc1ccc(NS(=O)(=O)c2ccc3ccccc3c2)cc1,u,7.5µM*,-8%,-2%,3%
OC(COCC1COc2ccccc2O1)CN1CCCCC1 (stereo not given),0,30µM*,7%,-11%,0%
CCCCC(CC)CNC(=O)c1ccc2c(=O)n(CCOC)c(=O)[nH]c2c1 (stereo not given),x,x,x,-15%,x
COC(=O)C1=C(C)N(Cc2ccccc2)C(=S)N[C@H]1CCc1ccccc1,x,x,x,x,0%
O=S(=O)(Nc1ccc(F)cc1F)c1ccc(-n2cccn2)cc1,x,x,x,-6%,x
CCc1ccc(NS(=O)(=O)c2ccc3[nH]cc(C(=O)NCc4ccc(C)cc4)c(=O)c3c2)cc1,x,x,x,-20%,x
CCCCN(C(=O)C1CC(=O)N(c2ccc3c(c2)OCCO3)C1)c1c(N)n(CC(C)C)c(=O)[nH]c1=O (stereo not given),-1,-7%,0%,-7%,1%
COc1ccc(OCC(=O)OCc2cc(=O)n3nc(C4CCCCC4)sc3n2)cc1,x,x,x,-28%,x
O=C(Cn1cc(C(F)(F)F)ccc1=O)N/N=C/c1ccccc1O,1,30µM*,4%,-11%,1%
COc1ccc(Cn2c(C(=O)O)c(CNCc3ccco3)c3ccc(OC)cc32)cc1,x,x,x,-7%,x
Cc1cc(O)c(-c2ccnc3cc(-c4ccccc4)nn23)cc1Cl,x,x,x,-4%,x
O=S(=O)(Nc1ccc(O)c(Sc2nc3ccccc3s2)c1)c1ccc(F)cc1,-15,-21%,-31%[57.1 µM],-13%,1%
O=C(CSc1nc2ccccc2c(=O)n1CC1CCCO1)NCCc1ccccc1 (stereo not given),1,-6%,-1%,-22%,0%
O=C(COC(=O)C1CC1)Nc1ncc(Cl)cc1Cl,-17,-12%,u,-10%,4%
COc1ccccc1/C=C/C(=O)c1cc(Br)ccc1OC(=O)c1ccco1,3,24µM*,0%,-19%,x
Clc1cccc(OCCn2cncn2)c1Cl,5,-18%,2%,-23%,2%
SMILES,PI5P4Ka inh,PLK1 PBD block,WRN helicase inh,USP1 inh,USP2a inh
Cc1nc(Nc2cc(F)ccc2C)c2nnn(Cc3ccccc3)c2n1,-9,24µM*,-14%,-21%,-9%
Cc1ccccc1NC(=O)CSc1ncc2c(n1)-c1ccccc1N(C)S2(=O)=O,x,x,x,7%,x
CS(=O)(=O)c1sc(C#N)c2c1C(=O)CC(c1ccccc1)C2 (stereo not given),-3,5.3µM*,40µM*,u,0%
COCCCN(C(=S)Nc1cc(Cl)cc(Cl)c1)C(C)c1ccccn1 (stereo not given),9,17µM*,3%,-19%,-1%
O=C(O)c1ccc(S(=O)(=O)c2ccc([N+](=O)[O-])cc2[N+](=O)[O-])cc1,1,8.4µM*,u,-10%,8%
CCCCC(=O)Nc1sc2c(c1C#N)CC(C)(C)OC2,-17,27µM*,0%,-18%,-10%
CCOC(=O)c1ccccc1NC(=O)c1nn(C)c2c1COc1ccccc1-2,x,x,x,1%,x
Cc1ccc(NC(=O)c2sc3nc[nH]c(=O)c3c2C)cc1C,x,x,x,3%,x
